For four compounds, outcome and AC50 results are on record in PubChem BioAssay (EPA / NIEHS).

The structures appear in SMILES notation. Calls of active or inactive are those of the source. Rule for the calls: active = hit-call score of the fitted dose curve at least 0.9, where 1 is the maximum; inactive = score below 0.9.

One may read the AC50 as the concentration at which the activity in the assay is half-maximal.

The target in assay [1] is Bile acid receptor (Homo sapiens) (UniProt Q96RI1). Put plainly: ATG_IR1_CIS: Attagene CIS-FACTORIAL HepG2 Assay for human Nuclear Receptor Subfamily 1 Group H Member 4 (NR1H4), IR1 submotif (AID 2282946). The note with it: IR1 reporter transcription, actives raise or lower the signal. An outline of the steps: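 Fluorescence of capillary-separated, HpaI-digested RT-PCR reporter products gave IR1-element mRNA induction in HepG2 cells 24 h after dosing. Endogenous transcription factors drove the cis-regulated reporters; activity was fitted bidirectionally against DMSO.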
Chain of Bile acid receptor (Homo sapiens) (Q96RI1 whole entry, looked up): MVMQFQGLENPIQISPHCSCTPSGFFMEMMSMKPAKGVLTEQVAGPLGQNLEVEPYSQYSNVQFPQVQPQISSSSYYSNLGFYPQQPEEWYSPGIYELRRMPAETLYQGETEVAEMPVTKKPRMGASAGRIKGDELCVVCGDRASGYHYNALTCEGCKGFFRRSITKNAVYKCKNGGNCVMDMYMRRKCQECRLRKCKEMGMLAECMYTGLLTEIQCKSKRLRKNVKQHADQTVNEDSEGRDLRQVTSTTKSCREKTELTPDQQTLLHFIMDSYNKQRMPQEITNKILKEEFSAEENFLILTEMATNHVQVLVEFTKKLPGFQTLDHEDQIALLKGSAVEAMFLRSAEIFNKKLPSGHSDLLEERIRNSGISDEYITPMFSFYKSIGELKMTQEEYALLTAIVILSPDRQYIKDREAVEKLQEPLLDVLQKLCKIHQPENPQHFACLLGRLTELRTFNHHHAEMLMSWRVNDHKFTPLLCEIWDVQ

Assay [2] is described as follows: ATG_GRE_CIS: Attagene CIS-FACTORIAL HepG2 Assay for human Glucocorticoid Response Elements (GRE) (AID 2282947). The conditions noted are these: HepG2 GRE cis-reporter, Attagene multiplex mRNA; actives raise or lower the signal. An outline of the steps: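 Read-out: fluorescent reporter-transcript fragments separated by capillary electrophoresis after RT-PCR. Transiently transfected HepG2 cells carrying cis-element-driven reporter units were dosed for 24 h; gain or loss of signal fitted against DMSO control.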

A short description of assay [3]: ATG_ISRE_CIS: Attagene CIS-FACTORIAL HepG2 Assay for human Interferon Regulatory Factor 1 (IRF1) binding to an Interferon-Stimulated Response Element (ISRE) (AID 2282948). The conditions noted are these: HepG2 ISRE cis-reporter (Attagene), mRNA transcription readout; actives raise or lower the signal. An outline of the steps: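 Uses HepG2 liver cells transfected with cis-regulated reporters and measures mRNA 24 h post-dosing through RT-PCR, primer-extension labelling and capillary electrophoresis, with DMSO as negative control.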

The nature of assay [4]: ATG_M_32_CIS: Attagene CIS-FACTORIAL HepG2 Assay for M32 Transcription Factor (Internal Marker) (AID 2282949).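 Note: background control marker of the multiplexed CIS panel rather than a real target.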 The note with it: HepG2 Attagene cis-factorial M32 reporter, mRNA; actives raise or lower the signal. The gist of the method:
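Using DMSO as baseline, bidirectional curve fits were applied to reporter mRNA signals. These came from transiently transfected HepG2 cells exposed for 24 h, with RNA analysed by RT-PCR, FAM primer extension, HpaI digestion and CE.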

The nature of assay [5]: ATG_M_06_CIS: Attagene CIS-FACTORIAL HepG2 Assay for M06 Transcription Factor (Internal Marker) (AID 2282950). The conditions noted are these: HepG2 Attagene CIS-FACTORIAL M06 internal marker reporter; actives raise or lower the signal. The gist of the method:
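Read-out is fluorescence of labelled reporter cDNA fragments resolved by capillary electrophoresis after RT-PCR. Cells: HepG2 carrying transfected cis-promoter reporter units, treated 24 h. Gain or loss of signal fitted relative to DMSO.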

The target in assay [6] is Hypoxia-inducible factor 1-alpha (Homo sapiens) (UniProt Q16665). The experiment in a line: ATG_HIF1a_CIS: Attagene CIS-FACTORIAL HepG2 Assay for human Hypoxia Inducible Factor 1 (HIF1A) (AID 2282951). The note with it: HepG2 Attagene cis-factorial HIF1a reporter transcription; actives raise or lower the signal. An outline of the steps: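 Dosed 24 h, transfected HepG2 cells yielded total RNA whose reporter transcripts were RT-PCR-amplified and sized by capillary electrophoresis using fluorescent labelling; DMSO defined baseline, with gain and loss of signal both fitted.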
Chain of Hypoxia-inducible factor 1-alpha (Homo sapiens) (Q16665 whole entry, looked up): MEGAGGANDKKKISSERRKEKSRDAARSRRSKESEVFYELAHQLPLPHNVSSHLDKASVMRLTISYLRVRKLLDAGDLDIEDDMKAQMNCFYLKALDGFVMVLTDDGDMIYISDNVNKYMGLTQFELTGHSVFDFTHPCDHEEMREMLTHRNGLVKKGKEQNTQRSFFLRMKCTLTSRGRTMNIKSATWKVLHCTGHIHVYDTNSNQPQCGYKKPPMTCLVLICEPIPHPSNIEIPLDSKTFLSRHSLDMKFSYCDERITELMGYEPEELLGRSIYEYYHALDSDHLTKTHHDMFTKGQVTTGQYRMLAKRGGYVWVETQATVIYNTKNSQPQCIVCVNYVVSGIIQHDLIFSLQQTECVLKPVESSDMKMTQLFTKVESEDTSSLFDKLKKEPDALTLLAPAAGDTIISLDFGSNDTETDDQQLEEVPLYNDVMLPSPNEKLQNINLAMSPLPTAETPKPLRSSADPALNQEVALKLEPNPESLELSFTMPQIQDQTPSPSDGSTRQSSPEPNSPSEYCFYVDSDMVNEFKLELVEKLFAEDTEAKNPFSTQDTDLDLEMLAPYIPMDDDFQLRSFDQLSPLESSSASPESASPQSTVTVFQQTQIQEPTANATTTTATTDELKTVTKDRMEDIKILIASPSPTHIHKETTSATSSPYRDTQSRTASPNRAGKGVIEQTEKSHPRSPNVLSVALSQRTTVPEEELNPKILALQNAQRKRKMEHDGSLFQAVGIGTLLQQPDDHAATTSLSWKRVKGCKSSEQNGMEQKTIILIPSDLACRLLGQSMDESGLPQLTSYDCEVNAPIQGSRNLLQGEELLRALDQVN

The target in assay [7] is Hepatocyte nuclear factor 6 (Homo sapiens) (UniProt Q9UBC0). The experiment in a line: ATG_HNF6_CIS: Attagene CIS-FACTORIAL HepG2 Assay for human Hepatocyte Nuclear Factor 6 (HNF6) (AID 2282952). The note with it: HepG2 Attagene cis-factorial HNF6 reporter transcription; actives raise or lower the signal. An outline of the steps: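 Endogenous transcription factor activity in human HepG2 liver cells was captured through cis-regulated reporter constructs. After 24 h treatment, reporter mRNA was measured by RT-PCR with capillary electrophoresis, and activity was fitted in both directions relative to DMSO.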
Chain of Hepatocyte nuclear factor 6 (Homo sapiens) (Q9UBC0 whole entry, looked up): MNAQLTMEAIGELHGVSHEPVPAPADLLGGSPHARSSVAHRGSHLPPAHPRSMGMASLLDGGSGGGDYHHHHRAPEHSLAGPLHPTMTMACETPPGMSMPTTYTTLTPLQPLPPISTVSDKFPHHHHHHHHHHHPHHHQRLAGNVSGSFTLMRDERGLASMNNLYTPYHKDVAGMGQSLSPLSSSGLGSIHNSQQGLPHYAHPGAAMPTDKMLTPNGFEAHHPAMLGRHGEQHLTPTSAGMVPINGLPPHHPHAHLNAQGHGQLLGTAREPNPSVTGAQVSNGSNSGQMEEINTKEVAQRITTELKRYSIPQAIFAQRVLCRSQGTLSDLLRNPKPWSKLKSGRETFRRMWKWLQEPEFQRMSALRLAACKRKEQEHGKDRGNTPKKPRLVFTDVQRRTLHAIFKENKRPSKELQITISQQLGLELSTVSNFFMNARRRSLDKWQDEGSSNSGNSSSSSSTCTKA

The target of assay [8] is Heat shock factor protein 1 (Homo sapiens) (UniProt Q00613). Put plainly: ATG_HSE_CIS: Attagene CIS-FACTORIAL HepG2 Assay for human Heat Shock Transcription Factor 1 (HSE) (AID 2282953). The conditions noted are these: HepG2 HSE cis-reporter, Attagene RNA transcription; actives raise or lower the signal. An outline of the steps: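 HepG2, transient MRTU transfection, cis-promoter reporters (endogenous TF activity). 24 h compound. RNA → oligo(dT) RT → PCR → 6-FAM primer extension → HpaI cut → CE. Bidirectional fit vs DMSO.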
Chain of Heat shock factor protein 1 (Homo sapiens) (Q00613 whole entry, looked up): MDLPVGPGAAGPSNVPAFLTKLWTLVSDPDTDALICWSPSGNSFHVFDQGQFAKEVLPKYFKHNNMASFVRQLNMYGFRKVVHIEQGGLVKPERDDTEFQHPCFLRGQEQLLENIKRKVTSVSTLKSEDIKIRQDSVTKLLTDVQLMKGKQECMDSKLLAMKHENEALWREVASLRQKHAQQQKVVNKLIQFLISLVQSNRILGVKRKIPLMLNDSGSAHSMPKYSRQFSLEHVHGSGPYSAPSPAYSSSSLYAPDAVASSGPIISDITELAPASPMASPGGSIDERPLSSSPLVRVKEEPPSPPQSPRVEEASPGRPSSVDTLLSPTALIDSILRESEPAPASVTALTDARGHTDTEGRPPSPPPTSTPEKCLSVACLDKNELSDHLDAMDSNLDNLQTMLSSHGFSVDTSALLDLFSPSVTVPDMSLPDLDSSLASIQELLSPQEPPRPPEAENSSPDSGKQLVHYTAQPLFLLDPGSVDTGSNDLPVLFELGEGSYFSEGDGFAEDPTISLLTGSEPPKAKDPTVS

Assay [9] is described as follows: ATG_MRE_CIS: Attagene CIS-FACTORIAL HepG2 Assay for human Metal Responsive Element (MRE) (AID 2282954). The conditions noted are these: HepG2 MRE cis-reporter transcription, Attagene multiplex; actives raise or lower the signal. An outline of the steps:
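RT-PCR/capillary electrophoresis readout of reporter mRNA, 24 h post-dosing, in HepG2 cells transfected with multiplexed cis-regulated reporter constructs. Gain or loss of signal fitted bidirectionally against DMSO baseline.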

In assay [10] the target is Paired box protein Pax-6 (Homo sapiens) (UniProt P26367). The experiment in a line: ATG_Pax6_CIS: Attagene CIS-FACTORIAL HepG2 Assay for human Paired Box 6 (PAX6) (AID 2282956). The conditions noted are these: HepG2 CIS-FACTORIAL PAX6 reporter transcription, RNA readout; actives raise or lower the signal. The gist of the method:
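DMSO-referenced bidirectional fits of reporter mRNA fluorescence; HepG2 with transient cis-promoter MRTUs, 24 h post-dose, RT-PCR plus capillary electrophoresis detection.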

The nature of assay [11]: ATG_PXRE_CIS: Attagene CIS-FACTORIAL HepG2 Assay for human Pregnane X Receptor Element (PXRE) (AID 2282957). The conditions noted are these: HepG2 Attagene CIS-FACTORIAL PXRE reporter, mRNA; actives raise or lower the signal. The gist of the method:
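Endogenous transcription factor activity in HepG2 was gauged through induction of reporter mRNA driven by a cis-regulating promoter element, sampled 24 h post-treatment. Activity was fitted in both directions against DMSO negative control.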

Assay [12] in a line: ATG_PPRE_CIS: Attagene CIS-FACTORIAL HepG2 Assay for human Peroxisome Proliferator-activated Response Element (PPRE) (AID 2282958). The conditions noted are these: HepG2 PPRE cis-element reporter, Attagene transcription factor profiling; actives raise or lower the signal. An outline of the steps: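 Measured endpoint: PPRE-controlled reporter mRNA, detected by RT-PCR and capillary electrophoresis fluorescence, from transiently transfected HepG2 cells 24 h after dosing. Curves fitted in both directions using DMSO baseline.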

Assay [13] is described as follows: ATG_Sox_CIS: Attagene CIS-FACTORIAL HepG2 Assay for human SRY-box transcription factor (SOX) (AID 2282960). The conditions noted are these: HepG2 Attagene cis-factorial SOX reporter, mRNA; actives raise or lower the signal. An outline of the steps: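 Gain- or loss-of-signal endpoint, fitted bidirectionally with DMSO as negative control. Based on reporter mRNA from transfected HepG2 cells harvested 24 h post-treatment and quantified via RT-PCR and capillary electrophoresis.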

Assay [14] addresses Transcription factor Sp1 (Homo sapiens) (UniProt P08047). Put plainly: ATG_Sp1_CIS: Attagene CIS-FACTORIAL HepG2 Assay for human Specificity Protein 1 (Sp1) (AID 2282961). The note with it: HepG2 Sp1 cis-reporter transcription, actives raise or lower the signal. The gist of the method: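 Endpoint reflects endogenous Sp1 transcriptional activity, not an exogenous fusion protein: HepG2 cells with transfected cis-regulated reporters, 24 h dosing, RT-PCR/capillary electrophoresis mRNA read-out, DMSO-normalised bidirectional fit.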

Assay [15] is described as follows: ATG_SREBP_CIS: Attagene CIS-FACTORIAL HepG2 Assay for human Sterol Regulatory Element Binding (SREBP) (AID 2282962). The note with it: HepG2 Attagene cis-factorial SREBP reporter, mRNA; actives raise or lower the signal. The gist of the method:
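In this cis-format assay, HepG2 liver cells express reporters controlled by promoter elements responsive to native transcription factors. Exposure lasts 24 h; reporter mRNA fluorescence from capillary electrophoresis gives the signal, fitted bidirectionally against DMSO.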

For assay [16], the target named is Signal transducer and activator of transcription 3 (Homo sapiens) (UniProt P40763). The experiment in a line: ATG_STAT3_CIS: Attagene CIS-FACTORIAL HepG2 Assay for human Signal Transducer and Activator of Transcription 3 (STAT3) (AID 2282963). The conditions noted are these: HepG2, Attagene cis-factorial STAT3 reporter transcription; actives raise or lower the signal. An outline of the steps: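 Readout: fluorescent reporter mRNA fragments resolved by capillary electrophoresis. Setup: HepG2 transfected with MRTUs reporting endogenous transcription-factor activity, dosed 24 h. Gain or loss of signal fitted bidirectionally against DMSO control.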
Chain of Signal transducer and activator of transcription 3 (Homo sapiens) (P40763 whole entry, looked up, the tested form may be a part): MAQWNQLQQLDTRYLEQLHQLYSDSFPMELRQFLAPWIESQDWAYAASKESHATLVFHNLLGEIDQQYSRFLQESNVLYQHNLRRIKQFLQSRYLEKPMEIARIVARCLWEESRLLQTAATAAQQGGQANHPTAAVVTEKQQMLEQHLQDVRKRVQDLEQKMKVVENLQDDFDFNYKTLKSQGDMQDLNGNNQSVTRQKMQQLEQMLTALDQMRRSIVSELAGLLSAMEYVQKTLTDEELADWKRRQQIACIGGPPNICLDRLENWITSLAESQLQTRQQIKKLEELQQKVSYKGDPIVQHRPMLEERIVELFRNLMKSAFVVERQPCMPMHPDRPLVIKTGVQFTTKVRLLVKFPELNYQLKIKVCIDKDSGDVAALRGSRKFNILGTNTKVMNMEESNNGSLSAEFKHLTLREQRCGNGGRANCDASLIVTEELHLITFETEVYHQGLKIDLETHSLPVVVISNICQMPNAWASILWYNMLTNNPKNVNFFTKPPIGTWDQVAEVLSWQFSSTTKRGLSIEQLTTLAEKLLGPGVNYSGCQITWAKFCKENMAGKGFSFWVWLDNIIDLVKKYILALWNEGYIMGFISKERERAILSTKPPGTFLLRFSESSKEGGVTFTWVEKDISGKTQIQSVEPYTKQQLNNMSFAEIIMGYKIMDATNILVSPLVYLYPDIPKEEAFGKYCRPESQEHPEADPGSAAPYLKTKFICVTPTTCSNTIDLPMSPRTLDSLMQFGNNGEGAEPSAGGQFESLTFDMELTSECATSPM

Assay [17] is described as follows: ATG_TA_CIS: Attagene CIS-FACTORIAL HepG2 Assay for human TA Basal Promoter (AID 2282964). The conditions noted are these: HepG2 Attagene CIS-factorial TA basal promoter reporter; actives raise or lower the signal. An outline of the steps:
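Read-out: fluorescent reporter-transcript fragments resolved by capillary electrophoresis after RT-PCR and HpaI digestion. Source: HepG2 cells carrying transiently transfected multi-reporter cis constructs, treated 24 h. Endpoint fitted bidirectionally relative to DMSO.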

Assay [18] in a line: ATG_TCF_b_cat_CIS: Attagene CIS-FACTORIAL HepG2 Assay for human T-Cell-Factor with beta-catenin (TCF/b-cat) (AID 2282965). The note with it: HepG2 TCF/beta-catenin cis-reporter transcription, actives raise or lower the signal. The gist of the method:
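HepG2, transient MRTU transfection, cis-element-driven reporters (endogenous TFs). 24 h compound exposure. Readout: reporter mRNA by RT-PCR + 6-FAM primer extension, HpaI digest, capillary electrophoresis. Gain/loss fit vs DMSO baseline.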

The nature of assay [19]: ATG_PBREM_CIS: Attagene CIS-FACTORIAL HepG2 Assay for human Phenobarbital-responsive Enhancer Module (PBREM) (AID 2282955). The conditions noted are these: HepG2 PBREM cis-reporter, Attagene multiplexed transcription; actives raise or lower the signal. The gist of the method:
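Transfected liver-derived HepG2 cells exposed 24 h; PBREM reporter transcript quantified via RT-PCR and capillary electrophoresis, with activity in either direction referenced to DMSO.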

Assay [20] can be described thus: ATG_RORE_CIS: Attagene CIS-FACTORIAL HepG2 Assay for human RAR-related Orphan Receptor Element (RORE) (AID 2282959). The note with it: HepG2 Attagene cis-factorial RORE reporter, mRNA; actives raise or lower the signal. An outline of the steps: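 Transiently transfected HepG2 reporter cells were treated 24 h. Reporter transcripts were detected by RT-PCR and capillary electrophoresis, with bidirectional fitting against DMSO.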

Chain of Paired box protein Pax-6 (Homo sapiens) (P26367 whole entry, looked up): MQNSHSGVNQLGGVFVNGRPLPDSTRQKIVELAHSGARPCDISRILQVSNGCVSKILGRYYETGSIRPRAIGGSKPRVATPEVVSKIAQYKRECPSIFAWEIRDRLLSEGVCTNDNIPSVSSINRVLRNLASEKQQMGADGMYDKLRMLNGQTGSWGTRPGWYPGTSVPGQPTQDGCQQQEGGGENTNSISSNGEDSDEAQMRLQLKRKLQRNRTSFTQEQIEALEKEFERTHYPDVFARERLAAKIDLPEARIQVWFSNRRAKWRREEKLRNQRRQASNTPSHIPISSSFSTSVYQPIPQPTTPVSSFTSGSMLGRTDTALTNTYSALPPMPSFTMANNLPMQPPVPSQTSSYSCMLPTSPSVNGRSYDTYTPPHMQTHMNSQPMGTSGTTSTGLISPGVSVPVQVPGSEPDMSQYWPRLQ
Chain of Transcription factor Sp1 (Homo sapiens) (P08047 whole entry, looked up, the tested form may be a part): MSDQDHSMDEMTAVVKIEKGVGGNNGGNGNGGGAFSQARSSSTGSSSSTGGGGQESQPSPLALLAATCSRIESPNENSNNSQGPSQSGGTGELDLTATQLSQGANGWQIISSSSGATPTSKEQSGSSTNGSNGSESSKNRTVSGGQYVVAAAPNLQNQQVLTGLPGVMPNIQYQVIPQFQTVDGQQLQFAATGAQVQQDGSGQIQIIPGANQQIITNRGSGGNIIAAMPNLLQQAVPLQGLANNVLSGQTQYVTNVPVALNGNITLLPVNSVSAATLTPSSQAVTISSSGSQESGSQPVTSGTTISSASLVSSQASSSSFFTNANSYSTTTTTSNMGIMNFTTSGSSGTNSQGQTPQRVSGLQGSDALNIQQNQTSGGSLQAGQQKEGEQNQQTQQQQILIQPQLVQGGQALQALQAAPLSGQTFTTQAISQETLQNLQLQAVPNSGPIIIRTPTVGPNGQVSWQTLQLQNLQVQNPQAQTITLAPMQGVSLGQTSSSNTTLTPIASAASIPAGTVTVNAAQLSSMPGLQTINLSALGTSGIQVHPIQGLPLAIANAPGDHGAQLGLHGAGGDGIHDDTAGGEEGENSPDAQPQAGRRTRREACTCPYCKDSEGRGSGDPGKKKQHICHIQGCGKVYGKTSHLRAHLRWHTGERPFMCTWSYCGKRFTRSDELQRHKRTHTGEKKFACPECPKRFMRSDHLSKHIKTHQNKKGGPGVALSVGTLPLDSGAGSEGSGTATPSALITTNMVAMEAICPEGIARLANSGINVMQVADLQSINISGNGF

In the case of `CC(=O)CC(=O)Nc1ccccc1`, the call in [1], in assay [2], in assay [3], in [4], in [5] and in [7] was inactive. Moreover, the compound was classed as inactive in assay [8], in [9], in assay [10], in assay [11], in [12] and in assay [13]. Also, the call in assay [14], in [15], in [16], in [17] and in [18] was inactive. Besides, the half-maximal activity concentration (AC50) in assay [6] is 24.2 µM (active).
On to `CCCCCCC(C)(C)S`, for which the result in assay [1], in assay [2], in assay [3], in [4], in assay [5] and in assay [6] was inactive. The compound was called inactive in assay [7], in assay [9], in assay [19], in assay [10], in assay [20] and in assay [13]. Besides, the result in assay [14], in assay [15], in assay [16] and in assay [18] was inactive. The AC50 in assay [11] was 39 µM (active).
On to `NC1CCCCC1N` (centres undefined), for which the call in assay [1], in assay [2], in assay [3], in assay [4], in assay [5] and in assay [6] was inactive. In addition, the compound was classed as inactive in assay [7], in assay [9], in [10], in [11], in assay [12] and in assay [20]. Further, the call in [13], in [14], in [15], in [16] and in assay [17] was inactive.
Take `CCCCCC(=O)CC`: the call in assay [1], in assay [3], in assay [4], in [5], in [6] and in assay [7] was inactive. For the same compound, the compound was called inactive in assay [8], in assay [9], in assay [19], in [12], in [20] and in assay [13]. Besides, the outcome in [15], in assay [16], in assay [17] and in [18] was inactive. The AC50 in [11] is 33.4 µM (active).
